Measured values from PubChem BioAssay (NCATS).
Records with an inconclusive call do not appear. Entries that show only a call come without a potency. The source made the active and inactive calls. Unless noted, calls come from the whole dose curve; as a rule, active = well fitted curve in the direction sought with a large enough effect; inconclusive = small, poorly fitted or top-dose-only effect, or another doubt; inactive = no such curve, though single readings can be large; an effect the other way counts as inactive or inconclusive.

Columns and labels:
[1] = Cell Viability - Mesenchymal (AID 546);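 note: potency is the fitted concentration of half-maximal effect; cells exposed to compound for 40 hours before reading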
Outline: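 Human kidney mesenchymal cells from normal renal glomeruli, 1000 cells/well, rested 5 hr at 37 °C, then treated 40 hr at 37 °C in complete medium. Cellular ATP read by CellTiter-Glo luminescence; AC50 from Hill-equation fits.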

[2] = Cellular Toxicity (caspase-3) HepG2 (AID 654);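 note: cells exposed to compound for 16 hours before reading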
Outline: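 HepG2 cells (1500/well) were treated 16 h at 37 °C in complete medium, then caspase 3/7 activity was read by Caspase-Glo luminescence. Data were normalized to DMSO and 100 uM tamoxifen; AC50 came from Hill-equation fits of qHTS concentration-response.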

[3] = Cellular Toxicity (caspase-3) Jurkat (AID 655);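 note: cells exposed to compound for 16 h at 37 °C before reading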
Outline: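 Caspase 3/7 activation is scored as increased luminescence in Jurkat cells cultured with compound for 16 hours in complete medium. AC50 values come from Hill fits of qHTS concentration-response data normalized to DMSO and 100 uM tamoxifen controls.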

[4] = Cellular Toxicity (caspase-3) HUV-EC-C (AID 656)
Outline: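 Read-out: luminescence proportional to caspase 3/7 activity, measured 20 min after adding Caspase-Glo 3/7 reagent. Cells (HUV-EC-C) had received compound for 16 hr at 37°C. Increases relative to DMSO and 100 uM tamoxifen gave concentration-response AC50 values.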

[5] = Cellular Toxicity (caspase-3) SHSY5Y (AID 657)
Outline: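 Cells plated and incubated 5 h at 37 °C, dosed over a concentration range, incubated 16 h, then given Caspase-Glo 3/7 reagent for 1 h at room temperature before luminescence reading. Staurosporine (10 uM) defined full stimulation.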

[6] = Cellular Toxicity (caspase-3) BJ (AID 658)
Outline: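 BJ human foreskin fibroblasts, 1000 cells/well, treated 16 hours at 37 °C in complete medium; caspase 3/7 activity by Caspase-Glo luminescence after 1 hr at room temperature. Normalized to DMSO and 10 uM staurosporine; AC50 from Hill fits.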

[7] = Cellular Toxicity (caspase-3) MRC-5 (AID 659)
Outline: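 MRC-5 human normal lung fibroblasts, 1500 cells/well, treated 16 h at 37 °C in complete medium. Caspase 3/7 measured by Caspase-Glo luminescence after 1 h at room temperature. Normalized to DMSO and 10 uM staurosporine; AC50 from Hill fit.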

[8] = target: Estrogen receptor (Homo sapiens) (UniProt P03372); assay: qHTS assay for small molecule agonists of estrogen receptor alpha signaling (AID 588514; calls by dose curve; note: nearly all actives have a fitted effect of over 70% in size)
Outline: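 ER-alpha-UAS-bla GripTite HEK293 cells, 5000/well in 2% charcoal/dextran-stripped FBS medium, treated with compound titrations 18 h at 37 C. CCF4 beta-lactamase read by fluorescence after 2 h RT; normalised to 20 nM 17-beta-estradiol (100%) and DMSO (0%), Hill fit for EC50 and efficacy.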

[9] = target: Androgen receptor (Homo sapiens) (UniProt P10275); assay: qHTS assay for small molecule antagonists of androgen receptor signaling (AID 588516; active = well fitted curve in the direction sought with a large enough effect in the signal ratio, with a control signal flat, not every such curve was filed as active; the % refers to the signal ratio)
Outline: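 Antagonist-mode qHTS: inhibition of R1881 (10 nM)-driven beta-lactamase expression in GripTite HEK 293 cells is measured after 16 h; values are Hill-derived IC50s normalized between R1881 and DMSO wells.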

[10] = target: Glucocorticoid receptor (Homo sapiens) (UniProt P04150); assay: qHTS assay for small molecule agonists of glucocorticoid receptor signaling (AID 588532; active = well fitted curve in the direction sought with a large enough effect in the signal ratio, with a control signal flat; the % refers to the signal ratio); conditions: HeLa MMTV-bla, beta-lactamase ratio, agonist, 18 h; stronger effect = higher value; percent of dexamethasone control, DMSO zero
Outline: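 Cells were plated and rested 3-5 h at 37 C, compounds were added in titration and incubated 18 h, then CCF4 substrate was loaded for 2 h at RT before reading blue/green fluorescence. EC50 came from Hill-equation fitting.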

[11] = target: Glucocorticoid receptor (Homo sapiens) (UniProt P04150); assay: qHTS assay for small molecule antagonists of glucocorticoid receptor signaling (AID 588533; active = well fitted inhibition curve with a large enough effect in the signal ratio, with a control signal flat, not every such curve was filed as active; the % refers to the signal ratio;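 note: cells stimulated with 2 nM dexamethasone as agonist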)
Outline: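 Antagonist-mode qHTS: compound titrations added to GRE-bla HeLa cells, then dexamethasone 2 nM final; 18 h, 37 C. CCF4 FRET fluorescence normalized to dexamethasone and DMSO; IC50 from Hill fit.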

[12] = qHTS assay for small molecule antagonists of retinoid X receptor alpha signaling (AID 588546; active = well fitted inhibition curve with a large enough effect in the signal ratio, with a control signal flat, not every such curve was filed as active; the % refers to the signal ratio;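 note: cells stimulated with 9-cis-retinoic acid as agonist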); conditions: HEK293T RXRa-UAS-bla, beta-lactamase ratio, antagonist mode; measured here: W530 green channel, cytotoxicity proxy
Outline: (§1)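 Beta-lactamase reporter inhibition, read as CCF4 fluorescence ratio (ex 405, em 460/530 nm) after 2 h at RT. HEK293T UAS-bla cells, 2500/well, were stimulated with 9-cis-RA at 500 or 100 nM final alongside test compound for 18 h at 37 C.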

[13] = target: Retinoic acid receptor RXR-alpha (Homo sapiens) (UniProt P19793); assay: as above; conditions: HEK293T RXRa-UAS-bla, beta-lactamase ratio, antagonist mode
Outline: as §1

[14] = qHTS assay for small molecule disruptors of the mitochondrial membrane potential - 1 hr assay (AID 651754; calls by dose curve; note: nearly all actives have a fitted effect of over 35% in size)
Outline: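 HepG2 cells, attached overnight, were exposed to compound for 1 hr at 37C, then stained 30 min with a potentiometric dye. Ratio of red aggregate (590nm) to green monomer (535nm) fluorescence reports membrane potential; collapse shifts signal toward green.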

[15] = qHTS assay for small molecule disruptors of the mitochondrial membrane potential - 5 hr assay (AID 651755; calls by dose curve; note: nearly all actives have a fitted effect of over 40% in size)
Outline: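 HepG2 cells (2,000/well), attached overnight, exposed to compound 5 hr at 37C, then Mito-MPS dye 30 min. Fluorescence read for monomers (490/535 nm) and aggregates (540/590 nm).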

[16] = target: Tumor necrosis factor (Homo sapiens) (UniProt P01375); assay: qHTS assay to identify small molecules that stimulate Tumor Necrosis Factor-alpha (TNF-alpha) secretion (AID 651757; active = well fitted curve in the direction sought with a large enough effect in the signal ratio; the % refers to the signal ratio)
Outline: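 THP-1 cells (3000/well) exposed to compounds 17 hrs at 37 C. Secreted TNF-alpha detected by HTRF with cryptate- and XL665-labeled anti-TNF-alpha antibodies after 3 hr at room temperature.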

[17] = qHTS assay to identify small molecules that stimulate interleukin-8 (IL-8) secretion (AID 651758; active = well fitted activation curve with a large enough effect in the signal ratio; the % refers to the signal ratio)
Outline: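 THP-1 cells (2000/well) exposed to compound 16 h at 37 C; secreted IL-8 then detected by HTRF with cryptate- and XL665-labelled anti-IL-8 antibody pair after 1-3 h at room temperature.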

[18] = qHTS assay for environmental chemicals that activate the Aryl hydrocarbon Receptor (AhR) signaling pathway (AID 651777); conditions: 1A2-DRE human hepatoma cells, luciferase, 24 h; stronger effect = higher value; note: nearly all actives have a fitted effect of over 15% in size
Outline: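 Quantitative HTS in stably transfected human liver-derived cells whose luciferase gene sits downstream of the CYP1A2 promoter and dioxin response element. After 24 hr exposure at 37 C, One-Glo luminescence was measured.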

[19] = target: Peroxisome proliferator-activated receptor alpha (Homo sapiens) (UniProt Q07869); assay: qHTS assay for small molecule agonists of the peroxisome proliferator-activated receptor alpha (PPARalpha) signaling pathway (AID 651778); conditions: PathHunter PPARalpha complementation, chemiluminescence, 6 h; stronger effect = higher value
Outline: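 Enzyme-fragment complementation assay in which ligand-bound PPARalpha translocates and forms an active enzyme that generates chemiluminescence. Cells were plated overnight, exposed to compound for 6 hr at 37 C, and then given detection reagent for 60 min at room temperature.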

[20] = target: Nuclear receptor subfamily 1 group I member 2 (Rattus norvegicus) (UniProt Q9R1A7); assay: qHTS assay for small molecule activators of the rat pregnane X receptor (rPXR) signaling pathway (AID 651751; call rule not given here); conditions: rPXR reporter cells, luciferase (One-Glo), 24 h
Sequence of Nuclear receptor subfamily 1 group I member 2 (Rattus norvegicus) (Q9R1A7 whole entry, looked up): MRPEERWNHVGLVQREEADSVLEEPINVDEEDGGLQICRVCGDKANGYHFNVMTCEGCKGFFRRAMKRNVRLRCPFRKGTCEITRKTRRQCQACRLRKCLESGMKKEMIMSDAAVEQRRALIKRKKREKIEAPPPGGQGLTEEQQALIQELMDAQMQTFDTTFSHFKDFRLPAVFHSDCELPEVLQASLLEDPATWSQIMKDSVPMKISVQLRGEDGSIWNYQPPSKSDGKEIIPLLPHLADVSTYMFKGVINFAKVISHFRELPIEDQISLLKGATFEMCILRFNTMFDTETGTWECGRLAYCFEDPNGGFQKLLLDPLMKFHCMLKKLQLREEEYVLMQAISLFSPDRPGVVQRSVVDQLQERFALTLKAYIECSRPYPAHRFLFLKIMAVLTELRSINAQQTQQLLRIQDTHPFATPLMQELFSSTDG

Sequence of Glucocorticoid receptor (Homo sapiens) (P04150 whole entry, looked up): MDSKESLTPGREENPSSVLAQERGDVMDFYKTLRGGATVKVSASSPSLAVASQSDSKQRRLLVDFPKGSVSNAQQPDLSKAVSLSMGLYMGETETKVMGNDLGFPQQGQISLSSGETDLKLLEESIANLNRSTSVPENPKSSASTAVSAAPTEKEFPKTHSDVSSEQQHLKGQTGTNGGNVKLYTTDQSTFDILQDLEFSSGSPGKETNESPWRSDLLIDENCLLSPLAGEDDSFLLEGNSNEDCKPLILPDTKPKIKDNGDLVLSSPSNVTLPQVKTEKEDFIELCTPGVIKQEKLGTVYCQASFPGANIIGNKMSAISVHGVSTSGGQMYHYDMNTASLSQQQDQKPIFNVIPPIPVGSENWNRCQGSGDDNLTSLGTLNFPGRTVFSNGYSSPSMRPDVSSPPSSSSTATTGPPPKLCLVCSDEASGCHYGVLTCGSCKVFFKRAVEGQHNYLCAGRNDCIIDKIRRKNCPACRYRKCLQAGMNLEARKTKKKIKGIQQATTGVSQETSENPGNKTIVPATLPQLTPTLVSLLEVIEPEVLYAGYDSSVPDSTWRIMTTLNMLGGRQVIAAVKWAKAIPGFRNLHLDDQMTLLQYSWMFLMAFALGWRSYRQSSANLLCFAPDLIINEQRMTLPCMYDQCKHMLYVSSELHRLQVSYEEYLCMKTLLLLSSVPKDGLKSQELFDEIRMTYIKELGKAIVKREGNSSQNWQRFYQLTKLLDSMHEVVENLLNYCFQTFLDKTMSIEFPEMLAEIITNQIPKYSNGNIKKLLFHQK
Sequence of Androgen receptor (Homo sapiens) (P10275 whole entry, looked up): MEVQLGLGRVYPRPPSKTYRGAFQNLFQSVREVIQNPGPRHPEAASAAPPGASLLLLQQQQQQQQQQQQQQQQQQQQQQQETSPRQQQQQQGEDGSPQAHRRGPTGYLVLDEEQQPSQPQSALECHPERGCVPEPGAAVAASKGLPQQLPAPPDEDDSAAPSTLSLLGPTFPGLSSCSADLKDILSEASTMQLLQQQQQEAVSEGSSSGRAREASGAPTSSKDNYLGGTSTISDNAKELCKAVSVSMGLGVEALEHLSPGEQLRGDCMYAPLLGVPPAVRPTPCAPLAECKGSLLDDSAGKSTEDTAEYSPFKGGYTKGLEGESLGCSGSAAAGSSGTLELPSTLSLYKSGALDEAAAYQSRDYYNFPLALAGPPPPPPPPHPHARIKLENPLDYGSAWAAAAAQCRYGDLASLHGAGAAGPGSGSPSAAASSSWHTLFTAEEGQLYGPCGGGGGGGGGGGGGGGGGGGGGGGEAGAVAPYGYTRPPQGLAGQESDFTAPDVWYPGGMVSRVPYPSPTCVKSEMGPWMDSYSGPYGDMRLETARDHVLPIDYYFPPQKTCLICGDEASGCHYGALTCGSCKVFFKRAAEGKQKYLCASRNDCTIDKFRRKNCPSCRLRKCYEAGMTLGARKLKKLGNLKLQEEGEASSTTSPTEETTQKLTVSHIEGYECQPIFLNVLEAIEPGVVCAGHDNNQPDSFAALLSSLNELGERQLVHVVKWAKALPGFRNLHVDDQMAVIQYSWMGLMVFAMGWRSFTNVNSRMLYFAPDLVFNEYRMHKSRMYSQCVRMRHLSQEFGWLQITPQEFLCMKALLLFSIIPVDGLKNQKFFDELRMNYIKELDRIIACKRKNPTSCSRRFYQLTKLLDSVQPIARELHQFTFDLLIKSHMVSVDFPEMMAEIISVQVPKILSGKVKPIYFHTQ
Sequence of Estrogen receptor (Homo sapiens) (P03372 whole entry, looked up): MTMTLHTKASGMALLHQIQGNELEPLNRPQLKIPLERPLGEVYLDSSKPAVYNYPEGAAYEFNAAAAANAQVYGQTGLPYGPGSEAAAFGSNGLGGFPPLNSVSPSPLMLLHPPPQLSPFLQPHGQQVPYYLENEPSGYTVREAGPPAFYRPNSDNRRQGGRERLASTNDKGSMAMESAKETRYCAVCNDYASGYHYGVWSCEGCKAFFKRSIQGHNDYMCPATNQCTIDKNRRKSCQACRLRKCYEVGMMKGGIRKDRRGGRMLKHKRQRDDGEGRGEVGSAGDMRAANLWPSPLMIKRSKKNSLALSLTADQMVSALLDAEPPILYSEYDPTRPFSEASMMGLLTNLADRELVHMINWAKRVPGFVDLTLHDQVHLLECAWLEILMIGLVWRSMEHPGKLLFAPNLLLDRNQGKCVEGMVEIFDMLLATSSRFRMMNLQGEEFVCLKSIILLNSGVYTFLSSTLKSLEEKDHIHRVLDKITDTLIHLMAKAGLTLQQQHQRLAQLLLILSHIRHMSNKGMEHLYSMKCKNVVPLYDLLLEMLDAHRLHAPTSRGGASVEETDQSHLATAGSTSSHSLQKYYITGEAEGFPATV
Sequence of Retinoic acid receptor RXR-alpha (Homo sapiens) (P19793 whole entry, looked up): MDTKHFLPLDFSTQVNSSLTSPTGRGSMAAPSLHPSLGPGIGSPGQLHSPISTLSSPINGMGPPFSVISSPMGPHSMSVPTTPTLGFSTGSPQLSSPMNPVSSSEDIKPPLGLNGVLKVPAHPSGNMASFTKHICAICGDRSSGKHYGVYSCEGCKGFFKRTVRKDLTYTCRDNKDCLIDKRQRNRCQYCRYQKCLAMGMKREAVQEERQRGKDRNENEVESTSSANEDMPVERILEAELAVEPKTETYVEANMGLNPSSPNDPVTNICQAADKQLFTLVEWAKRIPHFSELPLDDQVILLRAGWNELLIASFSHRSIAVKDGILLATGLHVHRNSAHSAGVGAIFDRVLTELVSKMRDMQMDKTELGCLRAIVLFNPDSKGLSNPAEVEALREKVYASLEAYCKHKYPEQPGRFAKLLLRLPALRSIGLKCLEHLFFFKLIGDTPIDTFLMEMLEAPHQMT
Sequence of Tumor necrosis factor (Homo sapiens) (P01375 whole entry, looked up): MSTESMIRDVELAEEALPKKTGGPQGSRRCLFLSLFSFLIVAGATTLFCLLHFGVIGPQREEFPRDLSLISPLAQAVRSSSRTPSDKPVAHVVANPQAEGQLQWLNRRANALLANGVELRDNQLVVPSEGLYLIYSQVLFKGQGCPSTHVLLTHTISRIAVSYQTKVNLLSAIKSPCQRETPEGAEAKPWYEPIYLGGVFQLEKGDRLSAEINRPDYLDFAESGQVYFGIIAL
Sequence of Peroxisome proliferator-activated receptor alpha (Homo sapiens) (Q07869 whole entry, looked up, the tested form may be a part): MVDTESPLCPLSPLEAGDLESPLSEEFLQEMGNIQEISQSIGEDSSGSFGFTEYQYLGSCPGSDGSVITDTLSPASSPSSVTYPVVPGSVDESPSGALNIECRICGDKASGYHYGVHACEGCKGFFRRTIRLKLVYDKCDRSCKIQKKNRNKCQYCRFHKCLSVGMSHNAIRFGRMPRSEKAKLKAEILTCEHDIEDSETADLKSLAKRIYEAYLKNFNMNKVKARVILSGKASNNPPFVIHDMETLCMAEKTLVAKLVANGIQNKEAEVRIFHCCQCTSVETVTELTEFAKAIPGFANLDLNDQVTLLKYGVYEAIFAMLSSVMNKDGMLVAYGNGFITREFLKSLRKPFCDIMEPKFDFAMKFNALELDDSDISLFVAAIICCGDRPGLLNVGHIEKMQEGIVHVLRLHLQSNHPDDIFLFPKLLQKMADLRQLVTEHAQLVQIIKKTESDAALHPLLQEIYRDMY

CN(C)CCOC(c1ccccc1)c1ccccc1 (tested in a mixture with another compound)
Potency [1]: 25.1 µM (active)
outcome [2]: inactive
outcome [3]: inactive
outcome [4]: inactive
outcome [5]: inactive
outcome [6]: inactive
outcome [7]: inactive
outcome [8]: inactive
outcome [9]: inactive
activation [10]: 1.99% (inactive)
outcome [11]: inactive
max response [12]: 3.3%
max response [13]: -6.76% (inactive)
outcome [14]: inactive
outcome [15]: inactive
outcome [16]: inactive
outcome [17]: inactive
activation [18]: 0.508% (inactive)
max response [19]: 0.237% (inactive)
max response [20]: -6.62% (inactive)
